According to the OligoGym collection:

target: HNRNPL; test: pooled miR-30 sensor sort-seq; sequence = guide strand; conditions: shRNA
Note: reference of the scale not given here.

Sequence | sensor-assay potency score (higher = more potent)
TTGAACTGAGTCAAATTCCACC | -0.367
TTGTGTAGTCCCAAGTATCCTG | 0.0698
TCTTGAACACATTCAAGCGTGT | 0.0553
TTAAGGTTAAGTAAGCCTCTAC | 0.152
ATAGTGTAAAGAACATCCGTGG | -0.231
TAGTGTAAAGAACATCCGTGGT | -0.214
TTGAACACATTCAAGCGTGTAG | 0.215
TAAAAGTGAAGGTTAATCTTGG | 0.553

target: HNRNPU; test: as above; conditions: shRNA

Sequence | sensor-assay potency score (higher = more potent)
AACTACAACAGCTTTTCGCTGG | 0.276
TAAAATTTCGCTTCTTTCGGGC | 0.159
TATTGCTTTTCTTTGAGCCAGT | -0.865
TTCTTCCTTATATTGCTCCAAG | -1.21
TTGCTTATAGTCTTCATCTTTT | -0.867
TTATCCATAATAGTATTTGTGC | -0.391
TTGAGTAACTACCACGGCCAGG | -1.38
TTCATCTCAAAACACACTTTGC | -0.868
TTCTTCTTCAACAGGTGGCTGA | -0.158
TTTCATCAAACTTTTCTCCATA | -0.817
TTTGCTTCTTAAAACCTGCCAC | 0.467
